According to PubChem BioAssay AID651768 (National Center for Advancing Translational Sciences (NCATS), 2012):
Out of some 360,000 compounds screened, about 1,700 (0.47%) were called active. Not shown: some 2% with an inconclusive outcome. Calls come from the whole dose curve; as a rule, active = well fitted inhibition curve with a large enough effect; inconclusive = small, poorly fitted or top-dose-only effect; inactive = no such curve, though single readings can be large or run the other way. What follows is part of a selection rich in actives, with near analogues and random picks from the rest.

target: Bifunctional 3'-5' exonuclease/ATP-dependent helicase WRN (Homo sapiens) (UniProt Q14191); assay: qHTS for Inhibitors of WRN Helicase; conditions: WRN helicase unwinding, fluorescent forked duplex, kinetic; series mostly up to 114 µM; activity change, negative = inhibition: at the top concentration; note: nearly all actives have a fitted effect of over 55% in size
Description: Inhibition of DNA repair is proposed as a strategy for combating cancer. Synthetic lethality is an approach that exploits preexisting DNA repair deficiencies in certain tumors to develop inhibitors of DNA repair pathways that compensate for the tumor-associated DNA repair deficiency. Because helicases play critical roles in the DNA damage response and in DNA repair, particularly in actively dividing and replicating cells, characterization of synthetic lethal relationships of DNA helicases may be of value in developing improved anticancer treatment strategies; moreover, small molecules that specifically target a given DNA helicase may be useful for understanding its role in cellular nucleic acid metabolism. The goal of this project is to identify small molecule, non-covalent chemical inhibitors of the Werner syndrome (WS) helicase (WRN), which plays an important role in cell proliferation, the replication stress response, and DNA repair. […] The WRN gene product that is defective in the chromosomal instability disorder has DNA helicase and exonuclease activities and interacts with a number of nuclear proteins to maintain genomic stability. We will employ an optimized high-throughput screening assay that utilizes a fluorescence intensity modulation scheme with a fluorophore and quencher positioned near one another within a duplex deoxyoligonucleotide that contains a single forked structure. After a high-throughput screen of the ~350,000-member Molecular Libraries Small Molecule Repository (MLSMR) collection, followed by data analysis and hit selection, a panel of confirmatory, as well as secondary and ternary, assays will be employed to identify high-confidence WRN inhibitors. Structure-activity relationships will be investigated for the top candidate inhibitor series through medchem expansion. These are the results of the primary screening campaign against the MLSMR. NIH Chemical Genomics Center [NCGC] NIH Molecular Libraries Probe Centers Network [MLPCN] MLPCN Grant: MH096530 Assay Submitter (PI): Robert Brosh, National Institute of Aging
Three muL of reagents (buffer in columns 3 and 4 as negative controls; WRN at 20 nM final concentration in columns 1 and 2 as positive controls; columns 5-48 as test reactions) will be dispensed into a 1536-well Greiner black plate via solenoid-valve based nanoliter dispensers. Compounds (23 nL each in columns 5-48) and control (23 nL each in column 2 as dose-response) will be transferred via a Kalypsys pintool equipped with a 1536-pin array. Plates will be incubated for 15 min at room temperature, and then 1 µL of substrate (100 nM forked duplex oligonucleotide and 2 mM ATP final concentrations) will be added to start reaction, and plate will be transferred into a ViewLux high-throughput CCD imager where reaction progress is measured in kinetic mode using standard red-fluorescence optics (excitation filter 525 nm, emission filter 598 nm).
% is set by controls: 0 for no effect and ±100 for the full control effect; potency is the fitted concentration of half-maximal effect.

Chain of Bifunctional 3'-5' exonuclease/ATP-dependent helicase WRN (Homo sapiens) (Q14191 whole entry, looked up): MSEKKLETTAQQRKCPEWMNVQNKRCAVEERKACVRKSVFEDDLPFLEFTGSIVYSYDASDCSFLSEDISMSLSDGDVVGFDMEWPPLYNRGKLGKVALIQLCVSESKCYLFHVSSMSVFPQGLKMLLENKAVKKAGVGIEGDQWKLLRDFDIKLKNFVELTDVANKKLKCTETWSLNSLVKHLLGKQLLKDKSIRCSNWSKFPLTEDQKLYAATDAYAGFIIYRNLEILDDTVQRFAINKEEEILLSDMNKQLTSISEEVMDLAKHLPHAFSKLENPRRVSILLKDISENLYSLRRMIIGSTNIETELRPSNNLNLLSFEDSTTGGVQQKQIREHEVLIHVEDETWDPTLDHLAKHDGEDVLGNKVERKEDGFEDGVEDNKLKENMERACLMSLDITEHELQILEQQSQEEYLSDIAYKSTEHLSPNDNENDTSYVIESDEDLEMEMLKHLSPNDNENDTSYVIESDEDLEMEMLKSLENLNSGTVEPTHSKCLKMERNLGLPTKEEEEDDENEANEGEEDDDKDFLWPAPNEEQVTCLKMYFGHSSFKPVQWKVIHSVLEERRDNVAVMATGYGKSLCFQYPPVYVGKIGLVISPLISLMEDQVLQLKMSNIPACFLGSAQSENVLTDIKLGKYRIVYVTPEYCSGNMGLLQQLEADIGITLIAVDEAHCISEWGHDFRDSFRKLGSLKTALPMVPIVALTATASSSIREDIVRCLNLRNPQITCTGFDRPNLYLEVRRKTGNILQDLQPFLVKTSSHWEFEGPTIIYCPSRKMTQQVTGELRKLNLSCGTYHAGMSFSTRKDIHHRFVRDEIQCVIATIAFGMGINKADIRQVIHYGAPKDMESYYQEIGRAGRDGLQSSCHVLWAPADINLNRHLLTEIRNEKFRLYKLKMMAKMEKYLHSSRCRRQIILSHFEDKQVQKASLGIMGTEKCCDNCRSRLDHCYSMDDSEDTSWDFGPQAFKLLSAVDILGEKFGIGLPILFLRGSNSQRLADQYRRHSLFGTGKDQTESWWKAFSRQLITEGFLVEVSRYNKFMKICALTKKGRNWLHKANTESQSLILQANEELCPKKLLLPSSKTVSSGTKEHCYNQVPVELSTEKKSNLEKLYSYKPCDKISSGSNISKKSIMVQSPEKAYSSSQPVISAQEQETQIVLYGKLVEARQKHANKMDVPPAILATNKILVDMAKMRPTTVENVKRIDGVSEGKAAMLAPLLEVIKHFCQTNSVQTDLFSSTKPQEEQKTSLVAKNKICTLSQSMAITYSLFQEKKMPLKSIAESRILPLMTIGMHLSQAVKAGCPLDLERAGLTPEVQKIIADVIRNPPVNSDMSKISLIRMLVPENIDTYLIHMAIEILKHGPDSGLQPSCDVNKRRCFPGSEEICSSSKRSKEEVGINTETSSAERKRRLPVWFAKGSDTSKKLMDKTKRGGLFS

| Structure (SMILES) | Potency | activity change, negative = inhibition |
| --- | --- | --- |
| CN(C)CC1CCCCC1OC(=O)c1ccc(Cl)c(Cl)c1 (stereo not given) |  | 9.28% (inactive) |
| O=c1[nH]c(O)c(C=Nc2cc(F)cc(F)c2)c(=O)[nH]1 |  | 2.85% (inactive) |
| O=C(Cc1ccc(Cl)cc1)NCCN1CCN(C(=O)Cc2ccc(Cl)cc2)CC1 |  | 5.8% (inactive) |
| O=C1CC(=O)N(Cc2ccccc2)C(=O)N1CCCCCCN1C(=O)CC(=O)N(Cc2ccccc2)C1=O | 28.2 µM (active) |  |
| Cc1c(C(=O)O)cccc1-n1c(C)cc(/C=C2\C(=O)NC(=O)N(c3ccc4c(c3)OCO4)C2=O)c1C |  | -16.1% [at 11.6 µM] (inactive) |
| COc1ccc(-c2nc(CS(=O)CC(=O)N3CCC4(CC3)OCCO4)c(C)o2)cc1 (stereo not given) |  | -1.12% (inactive) |
| COC(=O)C[C@H]1CC[C@H]2NC[C@@H](O)COC[C@@H]2O1 |  | 2.11% (inactive) |
| O=c1[nH]c(=S)[nH]c(O)c1/C=C1\C=Nc2ccccc21 | 50.1 µM (active) |  |
| O=C1NC(=O)N(Cc2ccco2)C(=O)/C1=C\c1ccc(-c2ccc(F)cc2)o1 | 31.6 µM (active) |  |
| CC(=O)C1(O)CCC2C3CCC4=C(Cl)C(=O)CCC4(C)C3CCC21C (stereo not given) |  | 0.713% (inactive) |
| OCC#CC[N+]1(CC#Cc2ccccc2)CCCC1 |  | -12.6% (inactive) |
| O=C1NC(=O)N(CCc2ccc(F)cc2)C(=O)/C1=C/C=C/c1ccccc1 |  | -13.3% (inactive) |
| C=C(C)C1(CCCC)C(=O)NC(=S)NC1=O |  | 0.947% (inactive) |
| CCOC(=O)[C@]12Cc3cc(OC)ccc3[C@H]1N(C(C)C)C(=O)c1ccccc12 |  | -1.64% (inactive) |
| COc1ccccc1N=Nc1c(O)[nH]c(=S)[nH]c1=O |  | -24.1% (inactive) |
| CSC1=NP(=S)(SC)N(C)c2nc3n(c21)CCC3 (stereo not given) |  | 7.66% (inactive) |
| O=C(O)COc1ccccc1/C=C1\C(=O)NC(=O)N(CCC2=CCCCC2)C1=O | 39.8 µM (active) |  |
| Cc1ccc2c(c1)=C/C(=C\c1c(O)[nH]c(=O)[nH]c1=O)C(=O)N=2 | 39.8 µM (active) |  |
| COC(=O)C1=C(c2cccc(OCc3ccccc3)c2)C[C@@H]2CC[C@H]1N2C(=O)NNCc1ccccc1 |  | -8.99% (inactive) |
| COC(=O)CN(CCCl)P1(=O)OCCCN1CCCl (stereo not given) |  | 1.67% (inactive) |
| CCOC(=O)[C@]12Cc3ccccc3[C@H]1N(C1CCCCC1)C(=O)c1cc(OC)ccc12 |  | -0.682% (inactive) |
| COc1ccc(-c2nn(CCC#N)cc2C(=O)Nc2ccc(C(C)=O)cc2)cc1 |  | 1.6% (inactive) |
| O=C(CN1CCCC1=O)NCCc1ccccc1 |  | 0.395% (inactive) |
| O=C1NC(=O)N(c2ccc(F)cc2)C(=O)/C1=C/c1ccc2c(c1)CCCN2Cc1ccccc1 |  | -26.4% [at 57.1 µM] (inactive) |
| CC(=O)N1CN2CN(C(C)=O)CC(C(=O)c3ccc(Br)cc3)(C2)C1 |  | -1.58% (inactive) |

| Structure (SMILES) | Potency | activity change, negative = inhibition |
| --- | --- | --- |
| CCCCCCCCCCCCn1ccc(=N)cc1 |  | -5.13% (inactive) |
| CCOP(=O)(OCC)C(NC(=O)c1ccc(C)cc1)C(Cl)(Cl)Cl (stereo not given) |  | 13.7% (inactive) |
| COc1ccccc1N=C1SCCCN1C |  | 3.59% (inactive) |
| COc1ccc(S(=O)(=O)NCc2ccc(C(=O)N3CCC4(CC3)OCCO4)cc2)cc1 |  | 3.75% (inactive) |
| CC1(C)C(c2ccccc2)=NC(c2cccnc2)=[N+]1[O-] | 50.1 µM (active) |  |
| O=C1NC(=O)N(c2ccccc2)C(=O)/C1=C/c1ccc([N+](=O)[O-])s1 | 28.2 µM (active) |  |
| COc1ccc(CCn2c(O)c(C=NCCCn3ccnc3)c(=O)[nH]c2=O)cc1OC |  | 6.66% (inactive) |
| N#Cc1ccc(Cn2cc(C(=O)c3ccco3)c3ccccc32)cc1 |  | -15.2% (inactive) |
| CCCOC(=O)C1C2c3ccccc3C(c3ccccc32)C1C(=O)O (stereo not given) |  | -3.12% (inactive) |
| O=C(O)CCn1cc(C=C2C(=O)NC(=S)NC2=O)c(-c2cccc(Br)c2)n1 | 31.6 µM (active) |  |
| O=C(N/N=C/c1c(O)n(C2CC2)c(=S)[nH]c1=O)c1ccccc1 |  | -24% (inactive) |
| CC(C)(C)[C@]1(O)C[C@@H]2OC(=O)C[C@@]23C(=O)O[C@@H]2OC(=O)[C@H](O)[C@]213 |  | -2.59% (inactive) |
| CCCCCn1c(=O)c(C(=O)Nc2c(C)n(C)n(-c3ccccc3)c2=O)c(O)c2ccccc21 |  | -9.8% (inactive) |
| Cc1cccc(N2C(=O)NC(=O)/C(=C\c3cnn(-c4ccccc4)c3)C2=O)c1 | 50.1 µM (active) |  |
| CC(Cc1ccccc1)NCCC(c1ccccc1)c1ccccc1 (stereo not given) |  | -1.92% (inactive) |
| CCOc1ccc(-c2cc(C)[n+](CCN(CC)CC)c(-c3ccc(OCC)cc3)c2)cc1 |  | -8.79% (inactive) |
| O=c1[nH]c2ccccc2n1C1CCN(C(c2ccccc2)c2nnnn2Cc2ccccc2)CC1 (stereo not given) |  | -7.52% (inactive) |
| C=CCN1C(=O)NC(=O)/C(=C/c2ccc(OCC(=O)Nc3ccc(C)cc3)cc2)C1=O |  | -8.42% (inactive) |
| CC(C)(C)c1ccc(CN2C(=O)CN=C(c3ccccc3)c3ccccc32)cc1 |  | -15.4% (inactive) |
| COc1ccc(-n2nnnc2C(c2cccc3ccccc23)N2CCC(n3c(=O)[nH]c4ccccc43)CC2)cc1 (stereo not given) |  | -2.03% (inactive) |
| Clc1cccc(Cl)c1Cl |  | -11.3% (inactive) |
| CC(Cc1cccs1)NCc1ccc(Cl)cc1 (stereo not given) |  | -4.04% (inactive) |
| COc1ccc(N2C(=O)/C(=C/c3ccco3)C(=O)NC2=S)cc1 | 17.8 µM (active) |  |
| O=c1c2ccccc2nc(CBr)n1-c1ccc(Cl)cc1 |  | 11.3% (inactive) |
| O=C1N=c2ccccc2=C/C1=C\c1c(O)[nH]c(=S)[nH]c1=O |  | -30.7% (inactive) |
